In the supplement of paper PMC13380429:

System: Vero E6 infected with SARS-CoV-2
Assay: inhibition of SARS-CoV-2 cytopathic effect; higher = more antiviral protection, active = above 15
Conditions: 48 h

Measured: inhibition of SARS-CoV-2 cytopathic effect

CN/C(=N\c1ccc(C2=NNC(=O)CC2C)cc1)NC#N (stereo not given) [siguazodan]
inactive: 1 nM 1.52% | 8.33 nM 1.14% | 100 nM -0.26% | 833.33 nM 1.67% | 10000 nM -1.34%

FC(F)(F)c1ccccc1-c1cc(C(F)(F)F)c2[nH]c(C3=NOC4(CCCCC4)C3)nc2c1
inactive: 1 nM -0.82% | 8.33 nM 0.77% | 100 nM -0.98% | 833.33 nM -2.13% | 10000 nM -3.97%

CC(C)[C@H]1C(=O)N[C@@H](CCCNC(=N)N)C(=O)NCC(=O)N[C@@H](CC(=O)O)C(=O)N[C@H](Cc2ccccc2)C(=O)N1C [cilengitide]
inactive: 1 nM -2.16% | 8.33 nM -0.5% | 100 nM -4.67% | 833.33 nM -11.1% | 10000 nM -12.6%

O=C(NC1CCOCC1)c1ccc(-c2cc(-c3c[nH]nc3-c3ccccn3)ccn2)cc1
inactive: 1 nM 1% | 8.33 nM 0.61% | 100 nM 0.23% | 833.33 nM 4.34% | 10000 nM 3.89%

OCCn1cc(-c2cnc3nnn(Cc4ccc5ncccc5c4)c3n2)cn1
inactive: 1 nM 1.37% | 8.33 nM 2% | 100 nM 1.01% | 833.33 nM 2.71% | 10000 nM 2.26%

O=C1CCc2cc(OCCCCc3nnnn3C3CCCCC3)ccc2N1 [cilostazol]
inactive: 1 nM -1.01% | 8.33 nM -0.9% | 100 nM 1.96% | 833.33 nM -0.77% | 10000 nM -0.84%

CCn1cc(-c2ccnc3[nH]c(-c4cccc(CN(C)C)c4)cc23)c(-c2ccc(NC(=O)N(C)C)cc2)n1
inactive: 1 nM 0.02% | 8.33 nM -2.56% | 100 nM -1.67% | 833.33 nM -3.22% | 10000 nM 1.16%
